# ± gives the standard deviation of the averaged measurements. Of roughly 6,200 targets only a part is listed; those with the largest changes were picked by preference.
# Compound: Nc1ncnc2c1ncn2[C@@H]1O[C@H](COP(=O)(O)OP(=O)(O)NP(=O)(O)O)[C@@H](O)[C@H]1O [adenylyl imidodiphosphate]
# Test: NP40-soluble protein abundance relative to vehicle (solubility fold change) (ratio); higher = more soluble protein in presence of AMP-PNP
# In short: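 Eight concentrations, 0.1 to 10 mM, were tested on Jurkat crude lysate for 10 min at room temperature and then 3 min at 37 °C, in three independent experiments. The lysate was solubilised with 0.8% NP40 and benzonase, ultracentrifuged, and the supernatant TMT-labelled for LC-MS/MS. Each value is the fold change against the detergent-processed vehicle in its own replicate, from vsn-normalised intensities.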
# Sequence of UniProt Q8N465 (Q8N465 whole entry, one chain of several): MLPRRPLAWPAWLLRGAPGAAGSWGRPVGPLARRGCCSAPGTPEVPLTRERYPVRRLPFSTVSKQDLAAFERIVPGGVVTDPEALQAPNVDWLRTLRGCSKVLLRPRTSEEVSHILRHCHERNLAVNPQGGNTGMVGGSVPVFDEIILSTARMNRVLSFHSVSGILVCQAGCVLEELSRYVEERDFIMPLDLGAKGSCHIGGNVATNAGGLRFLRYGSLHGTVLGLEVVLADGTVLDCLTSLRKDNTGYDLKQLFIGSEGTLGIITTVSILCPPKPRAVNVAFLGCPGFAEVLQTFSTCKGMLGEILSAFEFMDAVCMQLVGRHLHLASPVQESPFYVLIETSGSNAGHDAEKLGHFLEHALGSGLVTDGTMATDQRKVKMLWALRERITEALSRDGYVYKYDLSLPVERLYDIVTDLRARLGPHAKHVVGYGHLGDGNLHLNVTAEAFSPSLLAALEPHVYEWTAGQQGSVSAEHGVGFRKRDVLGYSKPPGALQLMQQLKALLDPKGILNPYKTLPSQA
# Sequence of UniProt Q71RG4 (Q71RG4 whole entry, one chain of several): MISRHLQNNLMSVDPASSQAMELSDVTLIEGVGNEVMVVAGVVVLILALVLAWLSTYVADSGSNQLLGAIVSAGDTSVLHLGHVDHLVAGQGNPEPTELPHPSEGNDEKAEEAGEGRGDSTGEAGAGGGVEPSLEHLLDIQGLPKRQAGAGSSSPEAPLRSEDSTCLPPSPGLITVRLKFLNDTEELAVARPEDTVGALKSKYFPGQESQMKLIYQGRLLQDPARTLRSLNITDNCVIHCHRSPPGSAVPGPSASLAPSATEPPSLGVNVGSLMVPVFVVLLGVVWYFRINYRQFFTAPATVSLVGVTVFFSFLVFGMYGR
# Sequence of UniProt Q13620 (Q13620 whole entry, one chain of several): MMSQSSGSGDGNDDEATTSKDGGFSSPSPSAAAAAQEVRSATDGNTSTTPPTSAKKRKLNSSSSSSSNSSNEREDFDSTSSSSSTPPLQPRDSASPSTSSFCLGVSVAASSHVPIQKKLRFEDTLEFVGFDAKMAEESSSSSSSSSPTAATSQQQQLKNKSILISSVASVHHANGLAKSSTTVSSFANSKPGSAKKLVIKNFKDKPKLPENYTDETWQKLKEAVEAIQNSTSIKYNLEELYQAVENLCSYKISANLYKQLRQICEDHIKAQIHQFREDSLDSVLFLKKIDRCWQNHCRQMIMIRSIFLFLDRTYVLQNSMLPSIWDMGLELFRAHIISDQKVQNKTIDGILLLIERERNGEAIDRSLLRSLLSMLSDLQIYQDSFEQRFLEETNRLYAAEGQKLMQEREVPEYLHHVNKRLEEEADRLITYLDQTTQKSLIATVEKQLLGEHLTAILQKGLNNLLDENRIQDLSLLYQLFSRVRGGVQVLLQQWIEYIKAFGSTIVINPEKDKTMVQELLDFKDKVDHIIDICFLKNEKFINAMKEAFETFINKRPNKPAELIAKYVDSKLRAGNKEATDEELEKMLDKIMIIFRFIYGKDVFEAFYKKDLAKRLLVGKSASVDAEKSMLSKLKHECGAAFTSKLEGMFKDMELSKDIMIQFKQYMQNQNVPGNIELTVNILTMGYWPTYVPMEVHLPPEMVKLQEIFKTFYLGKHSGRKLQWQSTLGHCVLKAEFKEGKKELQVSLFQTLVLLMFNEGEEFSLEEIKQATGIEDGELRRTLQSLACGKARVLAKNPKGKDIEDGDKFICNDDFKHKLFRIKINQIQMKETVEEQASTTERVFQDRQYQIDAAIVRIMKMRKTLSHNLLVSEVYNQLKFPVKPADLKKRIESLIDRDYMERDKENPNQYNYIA
# Sequence of UniProt Q9UIF9 (Q9UIF9 whole entry, one chain of several): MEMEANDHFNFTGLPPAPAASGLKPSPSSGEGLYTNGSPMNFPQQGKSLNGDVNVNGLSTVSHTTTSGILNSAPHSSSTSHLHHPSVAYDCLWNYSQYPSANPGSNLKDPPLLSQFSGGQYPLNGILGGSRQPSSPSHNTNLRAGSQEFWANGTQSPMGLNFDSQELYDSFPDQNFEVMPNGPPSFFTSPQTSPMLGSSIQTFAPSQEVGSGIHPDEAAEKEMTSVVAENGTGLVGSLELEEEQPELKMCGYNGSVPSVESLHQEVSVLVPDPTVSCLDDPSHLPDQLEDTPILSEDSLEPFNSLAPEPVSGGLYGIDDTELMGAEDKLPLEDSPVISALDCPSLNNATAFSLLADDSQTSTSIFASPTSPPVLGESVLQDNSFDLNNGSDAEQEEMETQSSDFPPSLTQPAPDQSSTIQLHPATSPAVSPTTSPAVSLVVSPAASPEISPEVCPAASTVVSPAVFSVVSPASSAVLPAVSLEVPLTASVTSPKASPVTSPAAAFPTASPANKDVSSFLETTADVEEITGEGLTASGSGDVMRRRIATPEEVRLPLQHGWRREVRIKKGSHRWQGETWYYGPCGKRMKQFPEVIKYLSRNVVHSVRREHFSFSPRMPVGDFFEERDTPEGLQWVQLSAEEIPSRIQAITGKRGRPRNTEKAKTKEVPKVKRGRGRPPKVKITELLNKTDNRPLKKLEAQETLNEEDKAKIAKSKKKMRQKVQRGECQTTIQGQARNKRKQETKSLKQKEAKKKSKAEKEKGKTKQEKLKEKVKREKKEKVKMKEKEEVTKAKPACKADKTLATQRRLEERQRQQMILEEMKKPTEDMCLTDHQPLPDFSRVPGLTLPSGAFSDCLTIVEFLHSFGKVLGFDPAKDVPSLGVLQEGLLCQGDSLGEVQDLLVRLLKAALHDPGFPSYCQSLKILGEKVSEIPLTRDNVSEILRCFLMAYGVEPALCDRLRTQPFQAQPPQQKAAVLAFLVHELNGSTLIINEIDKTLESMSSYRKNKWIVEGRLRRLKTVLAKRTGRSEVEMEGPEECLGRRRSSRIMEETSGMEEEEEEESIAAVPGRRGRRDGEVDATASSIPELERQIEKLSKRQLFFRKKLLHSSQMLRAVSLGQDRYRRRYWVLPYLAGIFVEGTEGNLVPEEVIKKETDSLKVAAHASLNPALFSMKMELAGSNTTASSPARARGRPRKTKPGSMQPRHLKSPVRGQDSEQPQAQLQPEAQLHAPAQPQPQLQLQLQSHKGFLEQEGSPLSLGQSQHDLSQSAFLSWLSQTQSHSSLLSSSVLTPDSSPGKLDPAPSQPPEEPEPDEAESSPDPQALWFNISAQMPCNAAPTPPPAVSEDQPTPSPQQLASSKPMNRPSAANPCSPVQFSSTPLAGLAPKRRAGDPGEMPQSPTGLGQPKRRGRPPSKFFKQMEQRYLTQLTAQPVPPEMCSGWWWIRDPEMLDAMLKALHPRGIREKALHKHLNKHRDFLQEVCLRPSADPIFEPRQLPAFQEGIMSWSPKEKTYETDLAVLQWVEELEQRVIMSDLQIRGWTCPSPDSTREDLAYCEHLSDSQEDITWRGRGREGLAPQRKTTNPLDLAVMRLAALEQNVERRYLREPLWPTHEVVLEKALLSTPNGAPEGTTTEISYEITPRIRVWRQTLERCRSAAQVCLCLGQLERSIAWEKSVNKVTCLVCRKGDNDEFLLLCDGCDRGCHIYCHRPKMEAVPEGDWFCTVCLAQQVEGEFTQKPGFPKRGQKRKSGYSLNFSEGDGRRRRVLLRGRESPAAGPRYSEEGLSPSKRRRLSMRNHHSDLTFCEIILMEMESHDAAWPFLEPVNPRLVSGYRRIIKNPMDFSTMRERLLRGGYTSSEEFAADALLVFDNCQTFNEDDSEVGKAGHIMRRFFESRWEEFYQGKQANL
# Sequence of UniProt Q92800 (Q92800 whole entry, one chain of several): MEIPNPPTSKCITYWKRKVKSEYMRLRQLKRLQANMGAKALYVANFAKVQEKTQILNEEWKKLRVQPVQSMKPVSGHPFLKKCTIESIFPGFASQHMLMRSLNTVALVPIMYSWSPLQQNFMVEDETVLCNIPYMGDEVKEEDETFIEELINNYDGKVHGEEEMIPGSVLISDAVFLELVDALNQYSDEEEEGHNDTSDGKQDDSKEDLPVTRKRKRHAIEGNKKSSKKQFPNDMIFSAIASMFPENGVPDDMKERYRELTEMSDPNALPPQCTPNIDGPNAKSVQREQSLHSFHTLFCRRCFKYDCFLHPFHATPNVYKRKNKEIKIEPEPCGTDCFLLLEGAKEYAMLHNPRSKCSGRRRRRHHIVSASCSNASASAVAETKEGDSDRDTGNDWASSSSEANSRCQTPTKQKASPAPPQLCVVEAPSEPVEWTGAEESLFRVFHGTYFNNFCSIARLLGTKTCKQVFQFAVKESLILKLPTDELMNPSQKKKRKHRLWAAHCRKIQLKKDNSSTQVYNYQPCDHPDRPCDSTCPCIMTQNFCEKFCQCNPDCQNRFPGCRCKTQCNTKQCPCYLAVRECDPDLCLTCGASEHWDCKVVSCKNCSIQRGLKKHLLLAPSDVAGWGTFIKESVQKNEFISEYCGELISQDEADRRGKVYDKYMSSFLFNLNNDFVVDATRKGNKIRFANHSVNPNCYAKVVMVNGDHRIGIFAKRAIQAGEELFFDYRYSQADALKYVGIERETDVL
# Sequence of UniProt Q9BVL2 (Q9BVL2 whole entry, one chain of several): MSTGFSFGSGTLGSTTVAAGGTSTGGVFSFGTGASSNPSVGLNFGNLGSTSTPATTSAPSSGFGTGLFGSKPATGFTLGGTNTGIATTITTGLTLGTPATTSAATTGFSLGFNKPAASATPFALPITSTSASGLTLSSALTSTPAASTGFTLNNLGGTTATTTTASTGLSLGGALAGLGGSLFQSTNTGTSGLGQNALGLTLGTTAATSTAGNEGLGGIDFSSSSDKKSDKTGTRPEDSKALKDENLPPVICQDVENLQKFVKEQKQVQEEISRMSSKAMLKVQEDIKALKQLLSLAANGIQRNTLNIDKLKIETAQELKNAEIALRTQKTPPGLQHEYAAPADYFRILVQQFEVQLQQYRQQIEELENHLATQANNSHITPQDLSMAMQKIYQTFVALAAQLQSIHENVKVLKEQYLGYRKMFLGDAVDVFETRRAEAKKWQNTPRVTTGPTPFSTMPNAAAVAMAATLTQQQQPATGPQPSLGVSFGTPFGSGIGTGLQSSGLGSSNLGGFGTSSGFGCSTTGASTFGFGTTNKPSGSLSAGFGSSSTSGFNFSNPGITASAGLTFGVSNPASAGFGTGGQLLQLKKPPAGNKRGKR
Target,NP40-soluble protein abundance (concentration: 1mM),NP40-soluble protein abundance (concentration: 2mM),NP40-soluble protein abundance (concentration: 4mM),NP40-soluble protein abundance (concentration: 6mM),NP40-soluble protein abundance (concentration: 8mM),NP40-soluble protein abundance (concentration: 10mM)
I3L448|Q5TC12 (UniProt Q5TC12),1.01 ± 0.033,1.02 ± 0.015,1.01 ± 0.039,0.992 ± 0.029,0.965 ± 0.027,0.977 ± 0.039
F5H7T0|F6RJM5|Q96S38|Q96S38-2 (UniProt Q96S38),0.999 ± 0.0077,1.02 ± 0.028,1.01 ± 0.034,0.9695 ± 0.004,0.991 ± 0.023,0.965 ± 0.046
F8VU39|J3KPG5|Q9UIF9|Q9UIF9-2|Q9UIF9-3 (UniProt Q9UIF9),1 ± 0.015,0.9926 ± 0.0061,1.023 ± 0.0073,1.02 ± 0.039,1.01 ± 0.014,1.03 ± 0.037
MYO1G (UniProt B0I1T2),1.14 ± 0.074,1.12 ± 0.11,1.27 ± 0.22,1.34 ± 0.3,1.44 ± 0.43,1.47 ± 0.46
H3BLV9|Q5R363|Q96SB4|Q96SB4-3|Q96SB4-4 (UniProt Q96SB4),1.08 ± 0.011,1.14 ± 0.035,1.22 ± 0.035,1.29 ± 0.036,1.359 ± 0.011,1.46 ± 0.044
F5GXC5|H3BUJ1|Q8TB96 (UniProt Q8TB96),1.01 ± 0.017,1.02 ± 0.054,1.01 ± 0.037,1.008 ± 0.0079,1.01 ± 0.024,0.996 ± 0.023
K4DI93|Q13620-1 (UniProt Q13620),0.991 ± 0.011,0.936 ± 0.05,0.9972 ± 0.0076,0.992 ± 0.028,1 ± 0.017,0.995 ± 0.024
H3BRQ0|Q96CD2 (UniProt Q96CD2),0.997 ± 0.028,0.998 ± 0.014,0.9917 ± 0.0054,1.018 ± 0.008,1 ± 0.041,0.978 ± 0.011
E7ESS3|K7EKW3|Q71RG4|Q71RG4-2 (UniProt Q71RG4),1.01 ± 0.037,1.03 ± 0.045,1 ± 0.039,0.996 ± 0.012,1.01 ± 0.037,1 ± 0.032
G5E994|Q5VW38|Q5VW38-2 (UniProt Q5VW38),1.026 ± 0.0089,1.01 ± 0.018,0.976 ± 0.02,0.983 ± 0.024,1.01 ± 0.021,1.018 ± 0.0091
A0A0C4DH01|Q9NVU0|Q9NVU0-4|Q9NVU0-5|Q9NVU0-2|Q9NVU0-3 (UniProt Q9NVU0),1 ± 0.058,1.02 ± 0.019,1.06 ± 0.052,1.03 ± 0.063,1.02 ± 0.064,1.07 ± 0.081
A0A0A0MSY9|Q92800|Q92800-2|Q92800-3|Q92800-4|Q92800-5 (UniProt Q92800),0.978 ± 0.017,0.97 ± 0.022,0.9794 ± 0.0047,0.994 ± 0.016,0.999 ± 0.019,1.001 ± 0.0058
E7EQT4|Q9UKV3-5|S4R3H4|Q9UKV3-3 (UniProt Q9UKV3),1.05 ± 0.061,1.1 ± 0.021,1.05 ± 0.07,1.03 ± 0.09,0.972 ± 0.04,1.04 ± 0.069
F8WCF9|G5E9E8|Q8N465|Q8N465-2|Q8N465-3 (UniProt Q8N465),0.983 ± 0.03,1.01 ± 0.012,0.992 ± 0.01,1.04 ± 0.035,1.02 ± 0.032,1.03 ± 0.02
H7BYF2|Q5JRG1|Q9BVL2|Q9BVL2-2|Q9BVL2-3 (UniProt Q9BVL2),1.031 ± 0.0089,1.1 ± 0.095,1.04 ± 0.053,1.03 ± 0.033,1.04 ± 0.026,1.11 ± 0.06
